# PubChem BioAssay AID651871 (Sanford-Burnham Center for Chemical Genomics, 2012)
# Several values for one entry are separate records, joined by “and”; a condition that tells them apart may be missing. Equal entries are not always repeated.
# System: H9c2
# Assay: protection of cardiomyocytes from stress damage, SAR follow-up, cell-based, panel, H9c2 and HL-1, ATP luminescence, set 2 (AID 651871);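 further: cells exposed to stressor for 2 h before ATP readout; reference of the scale not given here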
# Settings: H9c2/HL-1 cardiomyocytes, H2O2 oxidative stress; with H2O2, run 4, at 79 µM (top of the series)
row,Structure (SMILES),activity (protection/inhibition)
1,COc1ccc2nc(-c3cc(OC)c(OC)c(OC)c3)cc(C(=O)NCC(=O)Nc3ccc(C(C)=O)cc3)c2c1,86.1% and 56.6%
2,COc1ccc2c(c1OC)C(=O)N1c3ccccc3C(=O)N(Cc3cccc(Cl)c3Cl)C21 (centres undefined),52.4% and 40.9%
3,COc1cc(-c2cc(C(=O)Nc3cccc(C(=O)NCc4ccccc4)c3)c3ccccc3n2)cc(OC)c1OC,87.2%
4,CCOC(=O)c1cccc(NC(=O)CNC(=O)c2cc(-c3cc(OC)c(OC)c(OC)c3)nc3ccccc23)c1,115%
